Compounds with a hit are over-represented: about 4.8% of the library has one in this group of screens.
DAX1 inh-1: blocks DAX1 repression of SF-1 activated StAR promoter. inhibition, % at 6.8 µM. AID 652010. 1.1% of 370,000 active. HEK293T StAR-luciferase reporter, SF-1/DAX-1 repression relief;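 active = inhibition above the mean over all tested compounds plus 3 SD, cut at about 3.6% in these data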;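 also: higher inhibition means more luminescence from relief of DAX-1 repression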
hgDAF-12 ag: hgDAF-12 agonism, primary luciferase screen; HEK293 GAL4-hgDAF12 UAS-luciferase reporter, agonist luminescence; normalized to butyrate control; activation, % at 6.8 µM; 1.8% of 370,000 active;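 active = activation above a cutoff set at the mean of all screened compounds plus 3 SD, cut at about 10% in these data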
SMARCA2 act: increases SMARCA2 function in MMTV reporter cells. 1% of 370,000 active. MG213 cells, MMTV-luciferase reporter, dexamethasone, overnight. activation, % at 9.1 µM. AID 652017; in the data active = activation above about 7.8%
DAX1 inh-2: inhibits human nuclear receptor DAX1. P51843. HEK293 Gal4-DAX1 luciferase reporter, luminescence. inhibition, % at 6.75 µM. 0.99% of 340,000 active. AID 504766;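 active = inhibition above the mean over all tested compounds plus 3 SD, cut at about 4.2% in these data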;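 also: inhibition shows as a rise in luminescence from relieved DAX1 repression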
Target sequence (P51843 207-470 limits assumed): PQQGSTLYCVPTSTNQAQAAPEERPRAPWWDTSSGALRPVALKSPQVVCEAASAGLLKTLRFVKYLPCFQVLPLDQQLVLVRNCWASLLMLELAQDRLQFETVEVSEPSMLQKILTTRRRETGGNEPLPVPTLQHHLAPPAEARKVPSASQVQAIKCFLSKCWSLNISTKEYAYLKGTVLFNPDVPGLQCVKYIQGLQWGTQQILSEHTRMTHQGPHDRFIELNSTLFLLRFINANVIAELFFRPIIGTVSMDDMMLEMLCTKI
ssDAF12 agonist: S. stercoralis DAF-12 activation, primary screen; HEK293 ssDAF-12/GRIP1 lit1-tk-luc reporter, luminescence; % of 3 µM dafachronic acid response; activation, % at 6.8 µM; 1% of 370,000 active; AID 652126;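 active = activation above the mean over all tested compounds plus 3 SD, cut at about 0.9% in these data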
hcDAF-12 act: activators of H. contortus DAF-12 nuclear receptor; 1.4% of 370,000 active; AID 652067; activation, % at 6.8 µM; HEK293 hcDAF-12 lit1-tk-luc reporter, luminescence; 0% DMSO, 100% Δ7-dafachronic acid;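 active = activation above the mean of all tested compounds plus 3 SD, cut at about 5.5% in these data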
SMARCA2 act conf: confirmation of SMARCA2 (BRM) function activators | 30% of 3,500 active | activation, % at 9.1 µM | MG213 cells, MMTV-luciferase with dexamethasone, luminescence, overnight; MG213 cells expressing E1A, Rb sequestered; DMSO wells 0%, reference activator 100% | shares compounds with SMARCA2 act;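 active = activation above its plate's cutoff, the mean activation of tested wells plus 3 SD, cut at about 7.9% in these data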
VP16 Luc act: GAL4-VP16 reporter activation counter-screen. shares compounds with SMARCA2 act. HEK293 GAL4-VP16 pG5luc reporter, luciferase luminescence; scaled: DMSO wells 0%, SAHA wells 100%. activation, % at 9.1 µM. 41% of 3,500 active;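 active = activation above the solvent-only control well mean plus 3 SD, averaged across control plates, cut at about 5.2% in these data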
Of the large screens only hits and unclear results are named; the others gave an inactive call (follow-up assays come after a bar, where shown).

CN(C)c1ccc(C(=O)NCC2CCN(C(=O)C(=O)c3cccs3)CC2)cc1	none (no result: DAX1 inh-2)
COCc1cc(N2CCN(C(=O)OC(C)(C)C)C[C@H]2C)ccc1N1CCS(=O)(=O)CC1	none (no result: DAX1 inh-2)
C#CCNC(=O)C[C@H]1C[C@@]2(C(=O)OC)C(=C[C@H](C(C)C)O[C@@H]2C2CC2)N(Cc2ccccc2)C1=O	none (no result: DAX1 inh-2)
O=C(NC1CCCCCC1)C1CCN(S(=O)(=O)N2CCC3(CC2)OCCO3)CC1	SMARCA2 act 9.9 | SMARCA2 act conf inactive | VP16 Luc act inactive
CCCCCCCCN1C(=O)[C@@H](CC(=O)NCc2ccccc2)C[C@@]2(C(=O)OC)C1=C[C@H](COCc1ccccc1)O[C@@H]2C	none (no result: DAX1 inh-2)
COC(=O)[C@@]12CCCCC3=C1N(CCC3)C(=O)[C@H]2CC(=O)NCc1cccc(C(F)(F)F)c1	none (no result: DAX1 inh-2)
COc1ccc(-c2cnc3c(-c4ccc(F)cc4)cnn3c2N)cc1	none
Cc1cc(C(=O)COC(=O)c2ccc(Br)o2)c(C)n1C	SMARCA2 act 9.7 | SMARCA2 act conf 15 | VP16 Luc act 6.5
CCOc1cc2c(cc1OCC)C(c1ccccc1)N(c1ccc(C(=O)O)cc1)C(=O)C2 (configuration not stated)	SMARCA2 act 9.5 | SMARCA2 act conf inactive | VP16 Luc act inactive
COC(=O)C1CN(C2CC2)CCS(=O)(=O)N1Cc1cn(Cc2ccc(C)cc2)nn1 (configuration not stated)	none (no result: DAX1 inh-2)
CCOC(=O)C1=C(N)OC(C)=C(C#N)C1c1ccco1 (configuration not stated)	SMARCA2 act 9.0 | SMARCA2 act conf inactive | VP16 Luc act inactive
CCNC(=O)NC(=O)C(C)Sc1nc2cc(C(=O)OC)ccc2c(=O)n1-c1ccccc1 (configuration not stated)	SMARCA2 act 9.4 | SMARCA2 act conf inactive | VP16 Luc act inactive
COC(=O)C1=C(C)N(Cc2ccc(C(F)(F)F)cc2)C(=NCc2ccc(C(F)(F)F)cc2)NC1c1cccc(C(F)(F)F)c1 (configuration not stated)	none (no result: DAX1 inh-2)
C=CC[C@]12C[C@@]3(O[C@H](c4ccccn4)N=C3C[C@H](c3ccc(OC)cc3)[C@H]1C)N(C1CCN(Cc3ccccc3)CC1)C2=O	none (no result: DAX1 inh-2)
CCOc1ccc(-c2cc(C(C)=O)c3n(c2=O)CCC3)cc1	none (no result: DAX1 inh-2)
O=C(Nc1cccnc1)c1cc(-c2cc(Cl)ccc2O)n[nH]1	SMARCA2 act 11 | SMARCA2 act conf 9.6 | VP16 Luc act 9.9
CCOC(=O)C1CCN(C(=O)c2cc3c(ccc4ccccc43)o2)CC1	DAX1 inh-1 4.1, SMARCA2 act 9.0 | SMARCA2 act conf 11 | VP16 Luc act 7.3
Cc1cc(N2CCNC[C@H]2C)ccc1N1CCS(=O)(=O)CC1	none (no result: DAX1 inh-2)
CC[C@H](CCC(=O)N(c1ccccc1)c1ccccc1)C1CC1	none (no result: DAX1 inh-2)
CC(C)(C)/C=N/NC(=O)C1CC1	none (no result: DAX1 inh-2)
Cc1ccccc1S(=O)Cc1ccc(C(=O)NCCCN2CCCCC2)o1 (configuration not stated)	SMARCA2 act 12 | SMARCA2 act conf inactive | VP16 Luc act inactive
Cc1ccc(-c2cc(-c3nnc4sc(COc5ccccc5)nn34)[nH]n2)cc1	none (no result: DAX1 inh-2)
O=C(CCn1c(=O)oc2ccccc21)Nc1ccccc1	SMARCA2 act 9.0 | SMARCA2 act conf inactive | VP16 Luc act inactive
CC(=O)NC(Cc1ccccc1)P(=O)(O)O (configuration not stated)	none (no result: DAX1 inh-2)
COc1ccc(CC(NC(C)=O)C(=O)NC2CCN(c3nc(C)cc(C)c3C#N)CC2)cc1OC (configuration not stated)	SMARCA2 act 15 | SMARCA2 act conf inactive | VP16 Luc act inactive
O=C(COc1ccccc1)NCCSc1ccccc1	SMARCA2 act 9.4 | SMARCA2 act conf 10.1 | VP16 Luc act 7.7
Cc1ccccc1CSc1n[nH]c(NS(=O)(=O)c2ccccc2)n1	SMARCA2 act 8.0 | SMARCA2 act conf inactive | VP16 Luc act inactive
Cc1nc(NC(=O)Nc2ccc(Cl)cc2)sc1C	SMARCA2 act 8.6 | SMARCA2 act conf inactive | VP16 Luc act 10.3
CCCC1CCC2(CC1)CCC2OC(=O)Nc1cccc(C(F)(F)F)c1 (configuration not stated)	none (no result: DAX1 inh-1, SMARCA2 act, DAX1 inh-2)
COc1ccc(NC(=S)NNC(=O)c2cccs2)cc1	SMARCA2 act 8.8 | SMARCA2 act conf inactive | VP16 Luc act inactive
CN(C(=O)c1ccc2c(c1)SC1=NS(=O)(=O)CCN12)C(c1ccccc1)c1ccccc1	SMARCA2 act 10 | SMARCA2 act conf 14 | VP16 Luc act inactive
COc1cccc(CC(=O)n2nc(N)c3cc4ccc(OC)cc4nc32)c1	none
Oc1ccc(-c2nccc(-c3ccccn3)n2)cc1	SMARCA2 act 10 | SMARCA2 act conf inactive | VP16 Luc act 8.1
C=CC(=O)NC(C)(C)Cc1ccccc1	none
O=C(N/N=C/c1ccc[nH]1)c1c[nH]c2ccccc12	none
Cc1cc(C)nc(S/C=C/C(=O)c2ccccc2F)n1	SMARCA2 act 14, DAX1 inh-2 6.2 | SMARCA2 act conf inactive | VP16 Luc act inactive
CCC/C(=N\NC(=O)C1CC1)c1ccccc1	SMARCA2 act 8.1 (no result: DAX1 inh-2) | SMARCA2 act conf inactive | VP16 Luc act inactive
COc1nc(OC)nc(N2CCC(C(=O)NCc3cccc(OC)c3OC)CC2)n1	none (no result: DAX1 inh-2)
O=C1C2C3C=CC(C4CC34)C2C(=O)N1/N=C/c1ccc([N+](=O)[O-])o1 (configuration not stated)	SMARCA2 act 9.3 | SMARCA2 act conf 10.4 | VP16 Luc act inactive
CCOc1ccccc1OCC(=O)Nc1cc(C)on1	none
Cc1cc(CN2CCCC(C(=O)Nc3ccc(-c4nc5ccccc5[nH]4)cc3)C2)n[nH]1 (configuration not stated)	SMARCA2 act 10.0 | SMARCA2 act conf inactive | VP16 Luc act 5.5
COc1cc(-n2c(C)nc3cc(C(=O)N4CCCN(C(C)=O)CC4)ccc32)cc(OC)c1OC	none (no result: DAX1 inh-2)
O=C(c1ccccc1)c1nnc(-c2ccccc2F)o1	SMARCA2 act 11.1 | SMARCA2 act conf inactive | VP16 Luc act inactive
CN1C(=O)c2cc(NC(=O)Nc3ccc(F)c(F)c3)ccc2OC[C@H]2O[C@@H](CC(=O)O)CC[C@H]21	none (no result: DAX1 inh-2)
Cc1cc(F)ccc1-c1cc(C(=O)NCC2CCCCC2)[nH]n1	SMARCA2 act 8.6 (no result: DAX1 inh-2) | SMARCA2 act conf inactive | VP16 Luc act inactive
Nc1[nH]c(C(=O)c2ccc(Br)cc2)c(-c2ccc(Br)cc2)c1C(=O)NCc1cccc2ccccc12	none (no result: DAX1 inh-2)
O=C(O)C1Cc2ccccc2-c2ccccc2C1	none
COc1cccc(/C=C/C(=O)NNC(=O)c2ccncc2)c1OC	none
Cc1csc2c(=O)sc(NC(=O)c3ccc(F)cc3Cl)nc12	SMARCA2 act 11 | SMARCA2 act conf inactive | VP16 Luc act inactive
COc1ccc(C=CC(=O)c2c(N)n(C)c(=O)n(C)c2=O)cc1	none (no result: DAX1 inh-2)
